Bioassay records from PubChem.
The sample as a whole holds a higher share of hits than the screen did.
FBPA Giardia inh: blocks Giardia fructose-bisphosphate aldolase activity; A8B2U2; purified Giardia FBPA; Potency, µM (titrated, usually from 59.6 µM), for the others: at the top dose activity, negative = inhibition, usual class: inhibitors; 0.71% of 290,000 active; AID 2451; also: potency is read from the fitted curve at half-maximal effect; % is scaled to controls: 0 for no effect and ±100 for the full control effect; nearly all actives have a fitted effect of over 55% in size
Target sequence (A8B2U2 whole entry, looked up): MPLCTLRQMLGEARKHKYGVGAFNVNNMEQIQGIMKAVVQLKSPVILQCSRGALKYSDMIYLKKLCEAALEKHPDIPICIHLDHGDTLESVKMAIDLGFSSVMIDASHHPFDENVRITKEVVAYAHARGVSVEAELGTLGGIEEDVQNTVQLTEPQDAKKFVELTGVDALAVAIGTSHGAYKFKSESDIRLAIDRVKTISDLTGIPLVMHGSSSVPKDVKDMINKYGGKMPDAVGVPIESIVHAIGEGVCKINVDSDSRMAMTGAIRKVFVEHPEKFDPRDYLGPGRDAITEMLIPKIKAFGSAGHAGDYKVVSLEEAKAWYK
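Giardia FBPA (40 nM reagent) was preincubated 10 min at RT with compound (up to 57.5 uM final), then substrate plus GAPDH/TPI/NAD/arsenate coupling system with diaphorase/resazurin was added; resorufin fluorescence (525/598 nm) was read after 20 min.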
Sm TGR block: S. mansoni TGR enzyme inhibition. Q962Y6. purified TGR, DTNB reduction, TNB absorbance 405 nm. Potency, µM (series often up to 114 µM), for the others: at the highest dose activity change, negative = inhibition, actives largely listed as inhibitors. 3% of 360,000 active. AID 485364; also: potency is read from the fitted curve at half-maximal effect; % is scaled to controls: 0 for no effect and ±100 for the full control effect; nearly all actives have a fitted effect of over 60% in size
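Kinetic colorimetric format: TGR-catalysed, NADPH-driven DTNB reduction monitored via TNB absorbance. Enzyme dispensed at 20 nM; compound exposure 15 min at room temperature before reaction start.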
Tb PYK inh: blocks Trypanosoma brucei pyruvate kinase; TbPYK enzyme, Kinase-Glo Plus ATP luminescence, 45 min; Potency, µM (titrated, usually from 76.8 µM), inactives show at the highest dose activity, negative = inhibition, hits mostly inhibitors; Q57TT1; 0.12% of 410,000 active; also: potency is read from the fitted curve at half-maximal effect; % is scaled to controls: 0 for no effect and ±100 for the full control effect; nearly all actives have a fitted effect of over 50% in size
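Enzyme and substrate buffer are dispensed first and compound is pin-transferred. ADP at 130 uM final then starts the reaction, which runs 45 min at room temperature. Detection reagent is added for 10 min before luminescence is imaged.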
LmPK inhibitor: LmPK (Leishmania mexicana) enzyme inhibition; Q27686; purified LmPK, Kinase-Glo ATP luminescence, 1 h; Potency, µM (titrated, usually from 57.5 µM), without a hit: at the top dose activity change, negative = inhibition, most hits filed as inhibitors; 0.37% of 290,000 active; AID 1721; also: potency is read from the fitted curve at half-maximal effect; % is scaled to controls: 0 for no effect and ±100 for the full control effect
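ATP generated from ADP (0.1 mM) and PEP (0.5 mM) by 0.1 nM LmPK over 1 h at room temperature (pH 7.2 imidazole buffer) was detected by coupled luciferase luminescence. Values were normalized to uninhibited and no-enzyme wells.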
Shiga toxin inh: Shiga toxin inhibition. AID 2315. 9.2% of 290,000 active. inhibition, % at 38.7 µM. Vero cells, Shiga toxin protein synthesis inhibition reporter; in the data active = inhibition mostly above about 28%, no sharp cut-off; inactive = mostly below about 43%; also: 0% is about no effect
CHX counter: counter-screen hit for Shiga toxin inhibitors, cycloheximide; cell reporter, cycloheximide protein synthesis inhibition counterscreen; max response, %; 12% of 300,000 active; AID 2314; in the data active = max response mostly above about 13%, no sharp cut-off; inactive = mostly below about 14%; also: read at 38.3 µM for the half of the compounds with a filed dose; 0% is about no effect
Starred values were filed as active, the others as inactive. Unless noted, calls follow the shape of the dose curve; as a rule, active = well fitted curve in the direction sought with a large enough effect; inconclusive = small, poorly fitted or top-dose-only effect, or another doubt; inactive = no such curve, though single readings can be large; an effect the other way counts as inactive or inconclusive.

Results for O=S(=O)(c1ccc(F)cc1)N1CN(Cc2ccco2)c2nc3ccccc3nc21 ?
FBPA Giardia inh: -9.7%; Sm TGR block: inconclusive; Tb PYK inh: 3.5%; LmPK inhibitor: -0.5%; Shiga toxin inh: -2.0; CHX counter: 8.6

Results for O=C(c1noc2c1CCCC2)N1CCc2c([nH]c3ccccc23)C1c1ccccn1 (stereo not drawn) ?
FBPA Giardia inh: -7.2%; Sm TGR block: -13.7%; Tb PYK inh: -12.7%; LmPK inhibitor: 8.0%; Shiga toxin inh: 18.7; CHX counter: 8.4*

How did O=C1CC(N2CCN(c3ccc(F)cc3)CC2)C(=O)N1c1ccc(F)cc1 (stereo not drawn) do in these assays?
FBPA Giardia inh: 3.2%; Sm TGR block: -13.3%; Tb PYK inh: 0.3%; LmPK inhibitor: -3.9%; Shiga toxin inh: 9.6; CHX counter: 1.3

Results for CCCCn1cc(S(=O)(=O)c2ccc(C)c(C)c2)c(=O)c2cc(F)c(N(CC)CC)cc21 ?
Sm TGR block: -0.3%; Tb PYK inh: 3.3%

What do the screens show for `O=C(CSc1nnnn1-c1ccccc1Cl)Nc1ccc2c(c1)OCCO2`?
FBPA Giardia inh: -5.0%; Sm TGR block: 7.7%; Tb PYK inh: -3.5%; LmPK inhibitor: 7.5%; Shiga toxin inh: 83.8*; CHX counter: 46.0*

Results for CC(=O)c1cccc(NC(=O)CSc2nnc(C(C)N(C)C)n2Cc2ccccc2)c1 (stereo not drawn) ?
FBPA Giardia inh: -0.6%; Sm TGR block: 25.1µM*; Tb PYK inh: -10.1%; LmPK inhibitor: -2.1%; Shiga toxin inh: -21.6; CHX counter: -3.0

What do the screens show for `Cc1ccc(C)c(Cn2cnc3ccccc3c2=O)c1`?
Sm TGR block: -3.2%; Tb PYK inh: -1.4%

How did CCOc1c(Cl)cc(C(=O)Nc2cccc(C(=O)O)c2)cc1Cl do in these assays?
FBPA Giardia inh: 10.7%; Sm TGR block: 11.9%; Tb PYK inh: -1.6%; LmPK inhibitor: -2.1%; Shiga toxin inh: 69.3*; CHX counter: 43.3*

How did COc1ccccc1Oc1nc2c(c(=O)n(Cc3ccccc3F)c(=O)n2C)n1C do in these assays?
FBPA Giardia inh: -20.3%; Sm TGR block: 2.82µM*; Tb PYK inh: -15.1%; LmPK inhibitor: -4.3%; Shiga toxin inh: -9.3; CHX counter: -2.2

Results for Cc1cc(C)cc(NC(=O)C(CC(C)C)NC(=O)C2CCCCC2)c1 (stereo not drawn) ?
Sm TGR block: 7.9%; Tb PYK inh: 2.7%

Results for CC(=O)c1cccc(NC(=O)C(C)OC(=O)CCc2nc3ccccc3c(=O)[nH]2)c1 (stereo not drawn) ?
Tb PYK inh: -8.7%

What do the screens show for `COc1ccc(-c2cc(C(F)(F)F)nc(S(=O)(=O)CCCC(=O)Nc3cc(C)on3)n2)cc1OC`?
FBPA Giardia inh: -1.9%; Sm TGR block: inconclusive; Tb PYK inh: -6.6%; LmPK inhibitor: -9.9%; Shiga toxin inh: -1.3; CHX counter: 24.7*

Results for COc1ccc2c(=O)c(-c3ccccc3)coc2c1 ?
FBPA Giardia inh: 10.0%; Sm TGR block: -0.5%; Tb PYK inh: -9.9%; LmPK inhibitor: inconclusive; Shiga toxin inh: 84.2*; CHX counter: 51.6*

What do the screens show for `O=C(NC1CCSC1=O)C1CCCCC1` (stereo not drawn)?
FBPA Giardia inh: 1.9%; Sm TGR block: 0.0%; Tb PYK inh: -3.4%; LmPK inhibitor: -1.1%; Shiga toxin inh: -3.8; CHX counter: -2.1

Results for Clc1ccccc1Cn1nnc(-c2cccs2)n1 ?
FBPA Giardia inh: 9.3%; Sm TGR block: 7.6%; Tb PYK inh: -5.9%; LmPK inhibitor: 6.4%; Shiga toxin inh: 61.4*; CHX counter: 29.3*

How did CCCn1c(=N)n(CC(=O)C(C)(C)C)c2ccccc21 do in these assays?
FBPA Giardia inh: 2.7%; Sm TGR block: -7.2%; Tb PYK inh: 3.0%; LmPK inhibitor: 6.5%; Shiga toxin inh: -30.0; CHX counter: -5.0

Results for O=C(c1ccccc1)[C@H]1[C@H](c2ccccc2)[C@@]2(N=C(c3ccccc3)OC2=O)C2c3ccccc3C=NN21 (stereo partly drawn) ?
FBPA Giardia inh: -5.3%; Sm TGR block: -7.5%; LmPK inhibitor: -2.4%; Shiga toxin inh: 55.1*; CHX counter: 35.0*

Results for CN1CCN(C(=O)C2CC(c3c(F)cccc3Cl)=NO2)CC1 (stereo not drawn) ?
FBPA Giardia inh: 6.7%; Sm TGR block: 3.8%; Tb PYK inh: -8.7%; LmPK inhibitor: 2.2%; Shiga toxin inh: 15.3; CHX counter: 10.2*

How did Cn1c(NC(=O)c2ccc(F)cc2)nc2ccccc21 do in these assays?
FBPA Giardia inh: -2.6%; Sm TGR block: 6.5%; Tb PYK inh: 0.6%; LmPK inhibitor: -9.9%; Shiga toxin inh: 39.9*; CHX counter: 30.7*

How did CCn1c(C)nc2cc(C(=O)NNC(=S)Nc3ccccc3OC)ccc21 do in these assays?
FBPA Giardia inh: 6.5%; Sm TGR block: 9.0%; Tb PYK inh: -12.8%; LmPK inhibitor: -8.7%; Shiga toxin inh: 33.0*; CHX counter: 20.0*

How did Cc1cccc(C(=O)n2nc(-c3ccco3)nc2NCc2ccccc2)c1 do in these assays?
Sm TGR block: 35.5µM*; Tb PYK inh: -5.1%

Results for Cc1ccc(C)c2sc(NC(=O)C3CC3)nc12 ?
FBPA Giardia inh: 1.7%; Sm TGR block: -15.7%; Tb PYK inh: 0.6%; LmPK inhibitor: 0.5%; Shiga toxin inh: -2.8; CHX counter: 0.7

How did CSc1ccc(CNC(=O)Cn2c(-c3cccs3)cc3cc(F)ccc32)cc1 do in these assays?
Sm TGR block: -9.7%; Tb PYK inh: -10.5%

Results for CC1Cc2ccccc2N1C(=O)CCS(=O)(=O)c1ccc2c(c1)NC(=O)CS2 (stereo not drawn) ?
Sm TGR block: -32.5%; Tb PYK inh: inconclusive; LmPK inhibitor: 1.6%; Shiga toxin inh: -1.9; CHX counter: -6.8

What do the screens show for `c1ccc(N2CCOCCOCCOCCOCC2)cc1`?
FBPA Giardia inh: -3.2%; Sm TGR block: 18.7%; Tb PYK inh: 2.1%; LmPK inhibitor: 3.3%; Shiga toxin inh: 3.9; CHX counter: 2.0

Results for COc1ccc(/C=C2\Oc3cc(OCC(N)=O)ccc3C2=O)cc1OC ?
FBPA Giardia inh: 24.4%; Sm TGR block: -3.3%; Tb PYK inh: 3.6%; LmPK inhibitor: 4.6%; Shiga toxin inh: 2.1; CHX counter: -2.2

How did Clc1ccc2oc(-c3ccccn3)nc2c1 do in these assays?
FBPA Giardia inh: -9.4%; Sm TGR block: 2.8%; Tb PYK inh: -3.2%; LmPK inhibitor: -0.9%; Shiga toxin inh: 117.6*; CHX counter: 43.6*

Results for Cn1c(=O)[nH]c(=O)c2c1nc(N/N=C/C(Br)=C/c1ccccc1)n2CCO ?
FBPA Giardia inh: inconclusive; Sm TGR block: 5.01µM*; Tb PYK inh: 6.0%; LmPK inhibitor: -0.1%; Shiga toxin inh: -11.2; CHX counter: 1.0

How did CCc1ccnc(NC(=O)NS(=O)(=O)c2ccc(C)cc2)c1 do in these assays?
FBPA Giardia inh: 1.4%; Sm TGR block: -26.8%; Tb PYK inh: 0.9%; LmPK inhibitor: -1.9%; Shiga toxin inh: 23.1; CHX counter: 15.7*

What do the screens show for `CSc1nc(Oc2ccc(F)cc2)c2ccccc2n1`?
FBPA Giardia inh: 3.9%; Sm TGR block: 1.8%; Tb PYK inh: -3.0%; LmPK inhibitor: -0.4%; Shiga toxin inh: -1.5; CHX counter: -1.1

Results for Cc1nn(C)c2c1c(-c1ccccc1)cc(=O)n2CC(=O)NC(C)c1ccccc1 (stereo not drawn) ?
Sm TGR block: 3.5%; Tb PYK inh: 1.0%
